Laboratory results from PubChem BioAssay AID488922 (Johns Hopkins Ion Channel Center, 2010).
Among all 310,000 compounds or so, about 3,800 (1.2%) were called active.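 How the source made its calls: active means ratio B-score over 3 SD below the library mean, with starting fluorescence within 5 SD of its mean; inactive means the rest, inconclusive results apart.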 Many of the other results were omitted from the sample, so actives are more common in it than they were.

Biological target: Potassium channel subfamily K member 9 (Homo sapiens) (UniProt Q9NPC2)
Assay: KCNK9 potassium channel inhibitors, primary screen, HEK293 cells, thallium flux (AID 488922);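 on B-score: negative B-score means less thallium flux so channel inhibition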
Conditions: HEK293 KCNK9, FluxOR thallium flux fluorescence, at 10 µM; active compounds read low

Chain of Potassium channel subfamily K member 9 (Homo sapiens) (Q9NPC2 whole entry, looked up): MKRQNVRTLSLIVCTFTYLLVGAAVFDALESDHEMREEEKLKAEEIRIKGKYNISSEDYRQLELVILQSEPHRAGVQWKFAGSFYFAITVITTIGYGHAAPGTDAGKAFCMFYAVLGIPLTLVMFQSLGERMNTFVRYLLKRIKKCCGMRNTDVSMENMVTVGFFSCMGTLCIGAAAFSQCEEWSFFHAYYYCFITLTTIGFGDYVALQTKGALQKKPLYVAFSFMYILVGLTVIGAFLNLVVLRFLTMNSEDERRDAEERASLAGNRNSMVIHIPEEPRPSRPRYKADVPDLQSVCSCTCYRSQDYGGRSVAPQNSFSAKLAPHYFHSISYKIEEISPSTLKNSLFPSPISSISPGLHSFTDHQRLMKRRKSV

SMILES	B-score
COc1ccc(OC)c(C(=O)c2coc3ccc(OC)cc23)c1	-15 (active)
C=CCn1c(SCC(=O)c2c(N)n(C)c(=O)n(C)c2=O)nc2sc(CC)cc2c1=O	inactive
Cc1ccc(Cn2cc(C(=O)NN)c(=O)c3ccc(F)cc32)cc1	inactive
COC(=O)N/N=C/c1cn(CCCOc2ccc(C)cc2)c2ccccc12	inactive
COc1ccc(C2CC(c3cccs3)=NN2C(=O)CCC(=O)O)cc1OC (stereo not given)	inactive
COc1ccc(/C=C2\CCCC3C2=NN(C(=O)c2scnc2C)C3c2ccc(OC)cc2)cc1 (stereo not given)	inactive
CCOC(=O)c1ccc(NC(=O)Cc2cccs2)cc1	inactive
COC(=O)C1=C(Nc2ccc(C)cc2)C=C(C)C(C(=O)OC)C1c1ccc(F)cc1 (stereo not given)	-10.4 (active)
COc1cc(C(=O)OC2CCOC2=O)c([N+](=O)[O-])cc1OC (stereo not given)	inactive
CCOc1ncccc1C(=O)NNC(=O)c1cccc(S(=O)(=O)Nc2ccccc2OC)c1	inactive
CC(C)(C)Oc1ncc(Br)c(OC(C)(C)C)n1	inactive
COc1ccc(S(=O)(=O)NCCc2c[nH]c3ccccc23)cc1OC	inactive
CCCOc1ccc2c3c(c(=O)oc2c1OCCC)CCC3	-13.7 (active)
COc1ccc(NC(=O)c2sc3nc(C)nc(N4CCN(c5ccccn5)CC4)c3c2C)c(OC)c1	inactive
COc1cccc(CNC(=O)Cn2c(=O)oc3cc(S(=O)(=O)N4CCCCC4)ccc32)c1	inactive
Cc1cc(C)cc(Oc2c(C(F)(F)F)oc3cc(OCC(=O)O)ccc3c2=O)c1	inactive
COc1ccc(C(CCN(Cc2ccc(OC)c(OC)c2)C(=O)CCl)c2ccccc2)cc1 (stereo not given)	-11 (active)
CC1(C)C2CC[C@]3(C)C(CC=C4[C@@H]5C[C@@](C)(CO)CC[C@]5(C(=O)O)CC[C@]43C)[C@@]2(C)CC[C@@H]1O (stereo not given in full)	inactive
Cc1ccc2c(c1)N(CC(=O)N(Cc1ccccn1)Cc1ccco1)C(=O)C(C(C)C)O2 (stereo not given)	inactive
Cc1csc(/N=C/N(C)C)c1C#N	inactive
COc1ccc(C2CC(c3cccs3)=NN2c2ccccc2)cc1 (stereo not given)	-11.3 (active)
O=C(CSc1ncnc2scc(-c3ccccc3)c12)NCc1ccc2c(c1)OCO2	-6.9 (active)
CCCC(c1nnnn1C(C)(C)C)N1CCN(Cc2ccccc2)CC1 (stereo not given)	inactive
O=C(NCc1ccco1)c1ccc(NS(=O)(=O)c2cccc([N+](=O)[O-])c2)cc1	-8.56 (active)
CCC(C)c1ccc(NC(=S)N2CCCC2)cc1 (stereo not given)	inactive
CCN(CC)CCn1cnc2c1c(=O)n(CCOC(=O)c1cc(OC)c(OC)c(OC)c1)c(=O)n2C	inactive
O=C(NCCc1ccc(Cl)cc1)C1CCCN1C(=O)NCc1ccccc1 (stereo not given)	inactive

SMILES	B-score
O=C(OCC(=O)N(CCc1ccccc1)Cc1ccccc1)c1ccccc1[N+](=O)[O-]	-17.6 (active)
Cc1cccc2cc3c(N)c(C(=O)N4CCCc5ccccc54)sc3nc12	-6.79 (active)
COc1cc(NC(=S)NCc2ccc(S(N)(=O)=O)cc2)cc(OC)c1	inactive
Cc1cc(=O)oc2c1ccc1ccccc12	inactive
CCCCCCOC(=O)NCC(O)c1ccccc1 (stereo not given)	inactive
O=C(NCc1ccccc1)c1onc(CSc2ccncc2)c1C(=O)NCc1ccccc1	inactive
CCC(c1nnnn1Cc1ccco1)N(CCc1ccccc1)Cc1cc2ccc(OC)cc2[nH]c1=O (stereo not given)	inactive
Cc1ccccc1NC(=O)COc1cccc2c1CCNC2=O	inactive
Cn1nc(-c2ccc(Cl)cc2)c2cc(C(=O)NCc3ccco3)sc21	inactive
CC(=O)Nc1ccc(SCC(=O)Nc2ccccc2Oc2ccccc2)cc1	inactive
O=C(NCc1ccccn1)Nc1ccc(Cl)cc1	inactive
COc1ccc(-c2csc(-c3cccs3)n2)cc1OC	inactive
COc1cccc(OC)c1C(=O)Nc1nnc(C(C)C)s1	inactive
Cc1cc2ccccn2c1C(=O)c1cccc(S(=O)(=O)N2CCOCC2)c1	inactive
C=CCn1c(SCC(=O)NC)nnc1C12CC3CC(CC(C3)C1)C2	inactive
COc1cc(NC(=S)NCCSc2ccc(C)cc2)cc(OC)c1	-9.28 (active)
COc1cc(-c2n[nH]c(=S)n2Cc2ccccc2)cc(OC)c1OC	inactive
Cc1ccc(NC(=O)c2cc([N+](=O)[O-])ccc2Cl)c(O)c1	-10.2 (active)
O=C(CCl)N(Cc1cccc([N+](=O)[O-])c1)c1cccc(Cl)c1	inactive
CCN(CC)CCNC(=O)c1ccc(NC(=O)c2c(F)cccc2Cl)cc1	inactive
CCOC(=O)c1cc(C(=O)Nc2ccc(S(=O)(=O)Nc3ccc(OC)cc3)cc2)nn1C	inactive
CC(C)(C)NC(=O)COC(=O)c1cc(Br)ccc1Cl	inactive
CCCCCCCC1(C)NC(=O)N(CC(=O)Nc2cc(C)on2)C1=O (stereo not given)	inactive
C=CCN(N=Nc1cccc([N+](=O)[O-])c1)c1cccc([N+](=O)[O-])c1	-11.2 (active)
CCN(c1ccccc1)S(=O)(=O)c1cc2c(cc1C)n(C)c(=O)c(=O)n2C	inactive
COc1ccccc1C(c1nnnn1C(C)(C)C)N1CCN(Cc2ccccc2)CC1 (stereo not given)	-21.5 (active)
O=C(c1cc2sccc2n1Cc1ccc(F)cc1)N1CCc2ccccc21	inactive

SMILES	B-score
Cc1cc(NC(=O)/C=C/C(=O)N(CC(=O)NC2CCCC2)c2ccc(F)cc2)no1	inactive
COc1ccc2c(c1)C(c1cccs1)=NNC(c1cccnc1)=N2	-13 (active)
Cc1cccc2[nH]c(CN(C)C(=O)C3CCC(=O)N(CCc4ccccc4)C3)nc12 (stereo not given)	inactive
Cc1ccc(CNC(=O)CCS(=O)(=O)c2ccc3c(c2)CC(C)N3C(=O)C2CC2)o1 (stereo not given)	inactive
COn1c(-c2ccc(Cl)cc2Cl)nc2ncccc21	inactive
CCCC(C(=O)n1nc(C)cc1C)C(NS(=O)(=O)c1ccc(C)cc1)c1ccccc1 (stereo not given)	inactive
CC12CCC(C(=O)N(c3cccc(Cl)c3)C1=O)C2(C)C (stereo not given)	inactive
COc1ccc(NC(=O)c2cc3nc(-c4ccccc4)cc(C)n3n2)cc1OC	inactive
CC(CC(=O)Nc1cc(C(F)(F)F)ccc1Cl)c1ccccc1 (stereo not given)	inactive
Cc1ccc(CSc2nsc(C)c2C#N)cc1	inactive
O=C(c1ccc(Br)o1)N1CCN(CCOc2ccccc2)CC1	inactive
COc1ccc2occ(C(=O)c3ccc(N=C(C)N(C)C)cc3)c2c1	inactive
Cc1c(C(=O)N2CCCc3ccccc32)oc2ccccc12	inactive
Cc1noc(C)c1C(=O)Nc1ccccn1	inactive
O=C(COC(=O)c1ccccc1)Nc1ccccc1Sc1ccccc1	-9.75 (active)
CCOc1ccc(NC(=O)CN(C)C(=O)COc2cccc(CC)c2)cc1OCC	inactive
CCc1noc(C)c1C(=O)Nc1nc(-c2ccccc2)cs1	inactive
CC(C)(C)n1nnnc1C(c1ccc(Cl)cc1)N1CCSCC1 (stereo not given)	inactive
CCCCc1cc(=O)oc2c(C)c(OCC(=O)N3CCC(C(N)=O)CC3)ccc12	inactive
O=C(Nc1ccccc1N1CCN(c2ccccc2)CC1)c1cccc(F)c1	inactive
O=C(COC(=O)/C(=C/c1cccs1)c1cccs1)NCc1ccccc1Cl	-9.72 (active)
CC(=O)Nc1ccc(S(=O)(=O)NC(C)C(=O)OCC(=O)NC2CCCC2)cc1 (stereo not given)	inactive
COC(=O)c1cc(NC(=O)CC2C(=O)NCCN2C(=O)c2ccc(F)cc2)cc(C(=O)OC)c1 (stereo not given)	inactive
CCCCC(=O)Nc1c2c(nn1-c1ccc([N+](=O)[O-])cc1)CS(=O)(=O)C2	inactive
CCNC(=O)CSc1nc(-c2ccccc2)cs1	inactive
Cc1ccc(NC(=O)NC(=O)c2ccccc2)cc1F	inactive
CCOC(=O)C1=C(C)Nc2sc(C(=O)c3ccc(Br)cc3)c(N)c2C1c1ccc(C(=O)OC)cc1 (stereo not given)	-9.37 (active)

SMILES	B-score
CS(=O)(=O)N(CC(=O)Nc1ccc(F)cc1)C1CCCCC1	inactive
CCOc1ccc(C2c3[nH]c4ccccc4c3CCN2Cc2cn(CC)nc2C)cc1 (stereo not given)	inactive
COc1ccc(-c2nc(CCNC(=O)c3ccc(Br)o3)cs2)cc1	-10.5 (active)
Cc1c(NS(=O)(=O)c2ccc(NC3CCCC3)c([N+](=O)[O-])c2)c(=O)n(-c2ccccc2)n1C	inactive
O=c1[nH]c(/C=C/c2cccc(Br)c2)nc2ccccc12	inactive
N#Cc1nc(Cc2cccc3ccccc23)oc1NCc1ccc2c(c1)OCO2	-11.2 (active)
Cc1cc(C)nc(-n2nc(C)cc2NC(=O)c2ccc(F)cc2F)n1	inactive
NC(N)=Nc1nc(-c2ccccc2)c2cc(Cl)ccc2n1	-6.86 (active)
OC(c1ccc(Cl)cc1)C(CN1CCOCC1)c1ccccc1 (stereo not given)	inactive
O=C(Nc1ccc(Cl)cc1)C1c2cccc[n+]2CC(=O)N1Cc1ccc2c(c1)OCO2 (stereo not given)	inactive
COc1ccc(-c2noc(COc3ccc(Cl)c(C)c3)n2)cc1	inactive
N#C/C=C/N1CCN(Cc2ccc3c(c2)OCO3)CC1	inactive
CCCCCC(=O)N1CCN(S(=O)(=O)c2ccc3c(c2)OCCCO3)CC1	inactive
COc1cccc(CNS(=O)(=O)c2ccc3c(c2)N(C(C)=O)CCS3)c1	inactive
Cc1ccc(NC(=O)CN2CCCCC2)c2c1CC(C)(C)O2	inactive
COc1ccc(C2(CNC(=O)C(c3ccccc3)c3ccccc3)CCOCC2)cc1OC	inactive
Cc1ccnc(N2C(=O)c3ccccc3C2Nc2ccc3c(c2)OCCO3)c1 (stereo not given)	inactive
Cc1ccc2oc(C(=O)N3CCN(C)C[C@@H]3C(C)C)c(C)c2c1	inactive
CCOC(=O)CSc1nc2c(sc(=S)n2CCc2ccccc2)c(=O)n1Cc1ccco1	-8.91 (active)
CC1=C(C(=O)OCc2ccccc2)C(c2ccco2)n2ncnc2N1 (stereo not given)	inactive
COc1ccccc1C(c1nnnn1CC1CCCO1)N1CCN(c2ccccc2)CC1 (stereo not given)	inactive
c1ccc(C(c2ccccc2)N2CCN(Cc3nnnn3C3CCCCC3)CC2)cc1	-14.6 (active)
Nc1c(-c2ccccc2)nnn1Cc1ccccc1	inactive
COCCNC(=S)N(Cc1cccnc1)Cc1ccc(OC)c(OC)c1	inactive
